Screening data as filed in PubChem BioAssay.
Shown are actives, neighbours in structure and some others; about 13% of the full set was active somewhere.
USP17 inh: inhibitors of human USP17 deubiquitinase; inhibition, % at 50 µM; purified USP17, Ub-rhodamine cleavage fluorescence, 3 h; Ubiquitin carboxyl-terminal hydrolase 17-like protein 5 (Homo sapiens), A8MUK1; 6.5% of 47,000 active
Target sequence (A8MUK1 whole entry, looked up): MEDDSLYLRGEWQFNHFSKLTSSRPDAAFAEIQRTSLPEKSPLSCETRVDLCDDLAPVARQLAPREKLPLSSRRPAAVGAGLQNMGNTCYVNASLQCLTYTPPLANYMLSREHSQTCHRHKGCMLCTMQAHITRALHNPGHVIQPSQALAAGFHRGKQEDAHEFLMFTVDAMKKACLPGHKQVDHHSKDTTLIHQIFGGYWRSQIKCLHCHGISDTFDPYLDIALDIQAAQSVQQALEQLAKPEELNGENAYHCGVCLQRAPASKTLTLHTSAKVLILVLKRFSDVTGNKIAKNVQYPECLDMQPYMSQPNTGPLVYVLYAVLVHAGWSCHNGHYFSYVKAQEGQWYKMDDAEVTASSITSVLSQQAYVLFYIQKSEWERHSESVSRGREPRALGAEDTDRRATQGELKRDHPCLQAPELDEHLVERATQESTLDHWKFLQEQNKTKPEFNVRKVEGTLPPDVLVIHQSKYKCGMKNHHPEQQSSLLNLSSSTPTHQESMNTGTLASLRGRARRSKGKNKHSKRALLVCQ
USP28 block: inhibitors of human USP28 deubiquitinase. Ubiquitin carboxyl-terminal hydrolase 28 (Homo sapiens), Q96RU2. purified USP28, Ub-rhodamine cleavage fluorescence, 30 min. inhibition, % at 25 µM. 3% of 47,000 active
USP8 inh: inhibitors of human USP8 deubiquitinase; Ubiquitin carboxyl-terminal hydrolase 8 (Homo sapiens), P40818; purified USP8, Ub-rhodamine cleavage fluorescence, 30 min; inhibition, % at 20 µM; 4.2% of 47,000 active; AID 1645853, 2021
USP30 inh: inhibitors of human USP30 deubiquitinase. 5.3% of 47,000 active. purified USP30, Ub-rhodamine cleavage fluorescence. AID 1645860, 2021. inhibition, % at 25 µM
Starred values were filed as active, the others as inactive. No stated cut-off is given here; in the data, active means inhibition above about 30%; inactive means the rest.

What do the screens show for `CC(C)c1ccc(OCC(=O)Nc2nonc2-c2ccccc2)cc1`?
USP17 inh: 16; USP28 block: 7; USP8 inh: 11; USP30 inh: 11

What do the screens show for `O=S(=O)(Nc1ccccc1-c1ccccc1)c1ccccc1F`?
USP17 inh: 16; USP28 block: 15; USP8 inh: 17; USP30 inh: 20

What do the screens show for `Cc1cc(-c2cncnc2C2CCN(C(=O)Nc3ccccc3C(F)(F)F)CC2)on1`?
USP17 inh: -9; USP28 block: -13; USP8 inh: -1; USP30 inh: -10

Results for CCOc1ccc2c(c1)c(=O)c(C(=O)c1ccc(C)cc1)cn2CC(=O)Nc1ccc(OC)cc1 ?
USP17 inh: 56*; USP28 block: 4; USP8 inh: 0; USP30 inh: -4

How did O=C(Nc1ccc2ccccc2n1)c1ccc(Cl)cc1 do in these assays?
USP17 inh: 30*; USP28 block: 12; USP8 inh: 59*; USP30 inh: 63*

Results for O=C(Nc1cc(-c2cccnc2)no1)c1ccc(F)c(F)c1 ?
USP17 inh: 65*; USP28 block: 38*; USP8 inh: 27; USP30 inh: -102

What do the screens show for `CC1=C(C(=O)N2CCCCC2)C(c2ccc(F)cc2)n2c(nc3ccccc32)N1` (stereo unspecified)?
USP17 inh: 8; USP28 block: 0; USP8 inh: 8; USP30 inh: -6

How did CCCCn1c(=O)c(CCC(=O)OCC(=O)Nc2ccc3c(c2)OCCO3)nc2ccccc21 do in these assays?
USP17 inh: -12; USP28 block: 62*; USP8 inh: -3; USP30 inh: -4

Results for Cn1cc(CN[C@H]2[C@H](O)[C@H](O)C[C@@H]2c2ccc(C(F)(F)F)nc2)cn1 ?
USP17 inh: 4; USP28 block: 18; USP8 inh: 42*; USP30 inh: 0

Results for Cc1c(CC(=O)N2CCN(c3ccccc3)CC2)c(=O)oc2c(C)c(O)ccc12 ?
USP17 inh: 8; USP28 block: 5; USP8 inh: 31*; USP30 inh: 23

What do the screens show for `O=C(Cn1c(=O)c2ccccc2n(CC(=O)Nc2cccc(F)c2)c1=O)NCCc1ccccc1`?
USP17 inh: 29; USP28 block: 20; USP8 inh: -39; USP30 inh: 38*

What do the screens show for `COc1cccc2sc(N3CCN(C(=O)CCc4ccccc4)CC3)nc12`?
USP17 inh: 6; USP28 block: 14; USP8 inh: 13; USP30 inh: 17

What do the screens show for `CCN1C(=O)[C@H]2CN(C(C)=O)C[C@H]2C12CCN(C(=O)Cc1ccccc1)CC2`?
USP17 inh: 16; USP28 block: 0; USP8 inh: 24; USP30 inh: 22

What do the screens show for `O=C(Cn1c(=O)[nH]c2ccccc2c1=O)N1CCC(O)(c2cccc(C(F)(F)F)c2)CC1`?
USP17 inh: -11; USP28 block: -5; USP8 inh: -5; USP30 inh: -13

What do the screens show for `Cc1ccc(NC(=O)CCc2nc3c(C)nn(-c4ccccc4)c3n(C)c2=O)cc1C`?
USP17 inh: 27; USP28 block: 5; USP8 inh: 1; USP30 inh: 7

How did CCN1CCN(CCCN2C(=O)C3C(C(=O)Nc4ccc(C(C)C)cc4)C4C=CC3(O4)C2C(=O)NC2CCCCC2)CC1 (stereo unspecified) do in these assays?
USP17 inh: 9; USP28 block: 2; USP8 inh: 11; USP30 inh: 15

Results for Nc1c(C(=O)NCC2CCCO2)nnn1-c1ccccc1Cl (stereo unspecified) ?
USP17 inh: 17; USP28 block: 10; USP8 inh: 32*; USP30 inh: 28

How did Cc1cccc(-n2nnc(-c3nc(-c4ccc(Cl)cc4)no3)c2N)c1 do in these assays?
USP17 inh: -8; USP28 block: -14; USP8 inh: 12; USP30 inh: -12

How did Cc1c(S(=O)(=O)N2CCC(C)CC2)cc(C(=O)N2CCCCC2)n1C do in these assays?
USP17 inh: 2; USP28 block: -4; USP8 inh: -2; USP30 inh: 0

How did Cc1noc(-c2ccnc(-n3cnc(C(=O)NCc4ccccc4C)c3)c2)n1 do in these assays?
USP17 inh: 1; USP28 block: -5; USP8 inh: 0; USP30 inh: 10

How did CCc1noc(C)c1C(=O)Nc1nnc(C2CC2)s1 do in these assays?
USP17 inh: 0; USP28 block: -1; USP8 inh: 5; USP30 inh: -2

How did O=C(Nc1cccc(F)c1)c1c(O)c2cnn(Cc3ccccc3)c2[nH]c1=O do in these assays?
USP17 inh: 4; USP28 block: -1; USP8 inh: 61*; USP30 inh: -1

What do the screens show for `CC(C)N1CCN(C(=O)CN2CCC3(CCC2=O)NC(=O)c2ccccc2N3)CC1` (stereo unspecified)?
USP17 inh: 19; USP28 block: 9; USP8 inh: 32*; USP30 inh: 18

What do the screens show for `O=C(Nc1ccc(Cl)cc1F)c1cc(-c2cccnc2)n[nH]1`?
USP17 inh: 28; USP28 block: 12; USP8 inh: 2; USP30 inh: 41*

What do the screens show for `COc1ccc(CC(=O)Nc2cc(=O)[nH]c3nc(-c4ccco4)nn23)cc1`?
USP17 inh: 34*; USP28 block: 11; USP8 inh: -9; USP30 inh: -104

How did CCc1ccc(S(=O)(=O)c2cnc3ccccc3c2Nc2cccc(OC)c2)cc1 do in these assays?
USP17 inh: 16; USP28 block: 13; USP8 inh: 10; USP30 inh: 26

What do the screens show for `Cc1c(-c2nsc(NC(=O)c3ccc(Cl)cc3)n2)nnn1-c1ccccc1F`?
USP17 inh: 39*; USP28 block: 64*; USP8 inh: 86*; USP30 inh: 86*

What do the screens show for `Cc1ccc(N)cc1S(=O)(=O)Nc1cccc(C(F)(F)F)c1`?
USP17 inh: -3; USP28 block: 2; USP8 inh: -5; USP30 inh: -26

How did Cc1cc(NC(=O)c2cc(-c3ccco3)on2)n(-c2ccccc2)n1 do in these assays?
USP17 inh: -61; USP28 block: -44; USP8 inh: -66; USP30 inh: -342

Results for O=C(Nc1ccccc1)N1CCCn2c(nc3ccccc32)C1 ?
USP17 inh: 3; USP28 block: 10; USP8 inh: 0; USP30 inh: 25

What do the screens show for `COc1cccc(S(=O)(=O)N2C[C@@H]3c4nccn4-c4ccccc4[C@@H]3C2)c1`?
USP17 inh: 3; USP28 block: 5; USP8 inh: 15; USP30 inh: 0

What do the screens show for `COc1ccc(CCN(C)C(=O)COc2ncnc3ccccc23)cc1OC`?
USP28 block: -182; USP8 inh: 23; USP30 inh: 32*

How did c1ccc(-c2cc3nc(NCCc4ccncc4)ccn3n2)cc1 do in these assays?
USP17 inh: 0; USP28 block: -2; USP8 inh: -25; USP30 inh: 2

What do the screens show for `Cc1ccc(Cn2nnc(C(=O)NCc3ccco3)c2-n2cccc2)cc1`?
USP17 inh: 20; USP28 block: 58*; USP8 inh: 23; USP30 inh: -31
